# From PubChem BioAssay
# Active and inactive are the calls of the source.
# Columns and labels:
# [1] = tested on: Plasmodium falciparum Sir2 (PF13_0152, Sir2A); assay: Plasmodium falciparum Sir2A binding compounds – biochemical, small-molecule microarray, 635 nm fluorescence, primary screen (AID 1098); conditions: fluorescence 635 nm, higher = more signal;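 also: score merges spot fluorescence intensity with its signal-to-noise ratio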
# [2] = probe aDKK1 binding to arrayed compounds – biochemical, biotinylated probe, 635/667 nm fluorescence, primary screen (AID 1099); conditions: small-molecule microarray, higher = more signal;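 also: score merges 667nm spot fluorescence with signal to noise across triplicate slides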
# [3] = probe aCHRDL2 binding to arrayed compounds – biochemical, biotinylated probe, 635/667 nm fluorescence, primary screen (AID 1100); conditions: small-molecule microarray, higher = more signal
# [4] = change in splice reporter luminescence, either direction, cell-based, HEK293, spliceosome inhibition project, primary screen (AID 1101); conditions: HEK293 splicing luciferase reporter, 24 h, higher = more signal, called active from +8 up or from −8 down;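 also: HEK293 cells carrying a splicing-competent luciferase reporter gene; test concentration not given here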
# [5] = target: Fibroblast growth factor 10 (Homo sapiens) (UniProt O15520); assay: compounds binding fibroblast growth factor 10 – biochemical, small-molecule microarray, 635 nm fluorescence, primary screen (AID 1102); conditions: FGF10 binding, fluorescence 635 nm, higher = more signal
# Fibroblast growth factor 10 (Homo sapiens), sequence (O15520 whole entry, looked up): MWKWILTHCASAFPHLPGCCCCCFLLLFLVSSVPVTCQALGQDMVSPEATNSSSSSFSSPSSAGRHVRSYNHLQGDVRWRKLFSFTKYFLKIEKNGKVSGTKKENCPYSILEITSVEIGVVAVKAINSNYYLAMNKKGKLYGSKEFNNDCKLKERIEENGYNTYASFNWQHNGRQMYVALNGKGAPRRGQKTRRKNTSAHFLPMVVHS
# [6] = tested on: glycogen synthase kinase-3 (GSK3A per assay name; protocol says GSK3B); assay: compounds binding glycogen synthase kinase-3 – biochemical, small-molecule microarray, 635 nm fluorescence, GSK3A, primary screen (AID 1103); conditions: fluorescence 635 nm, higher = more signal; also: the record names both GSK3A and GSK3B
# [7] = target: Epidermal growth factor receptor (Homo sapiens) (UniProt P00533); assay: compounds binding epidermal growth factor receptor – biochemical, small-molecule microarray, 635 nm fluorescence, primary screen (AID 1104); conditions: EGFR binding, higher = more signal;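 also: score merges 667 nm emission intensity with spot signal to noise over triplicate slides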
# Epidermal growth factor receptor (Homo sapiens), sequence (P00533 whole entry, looked up): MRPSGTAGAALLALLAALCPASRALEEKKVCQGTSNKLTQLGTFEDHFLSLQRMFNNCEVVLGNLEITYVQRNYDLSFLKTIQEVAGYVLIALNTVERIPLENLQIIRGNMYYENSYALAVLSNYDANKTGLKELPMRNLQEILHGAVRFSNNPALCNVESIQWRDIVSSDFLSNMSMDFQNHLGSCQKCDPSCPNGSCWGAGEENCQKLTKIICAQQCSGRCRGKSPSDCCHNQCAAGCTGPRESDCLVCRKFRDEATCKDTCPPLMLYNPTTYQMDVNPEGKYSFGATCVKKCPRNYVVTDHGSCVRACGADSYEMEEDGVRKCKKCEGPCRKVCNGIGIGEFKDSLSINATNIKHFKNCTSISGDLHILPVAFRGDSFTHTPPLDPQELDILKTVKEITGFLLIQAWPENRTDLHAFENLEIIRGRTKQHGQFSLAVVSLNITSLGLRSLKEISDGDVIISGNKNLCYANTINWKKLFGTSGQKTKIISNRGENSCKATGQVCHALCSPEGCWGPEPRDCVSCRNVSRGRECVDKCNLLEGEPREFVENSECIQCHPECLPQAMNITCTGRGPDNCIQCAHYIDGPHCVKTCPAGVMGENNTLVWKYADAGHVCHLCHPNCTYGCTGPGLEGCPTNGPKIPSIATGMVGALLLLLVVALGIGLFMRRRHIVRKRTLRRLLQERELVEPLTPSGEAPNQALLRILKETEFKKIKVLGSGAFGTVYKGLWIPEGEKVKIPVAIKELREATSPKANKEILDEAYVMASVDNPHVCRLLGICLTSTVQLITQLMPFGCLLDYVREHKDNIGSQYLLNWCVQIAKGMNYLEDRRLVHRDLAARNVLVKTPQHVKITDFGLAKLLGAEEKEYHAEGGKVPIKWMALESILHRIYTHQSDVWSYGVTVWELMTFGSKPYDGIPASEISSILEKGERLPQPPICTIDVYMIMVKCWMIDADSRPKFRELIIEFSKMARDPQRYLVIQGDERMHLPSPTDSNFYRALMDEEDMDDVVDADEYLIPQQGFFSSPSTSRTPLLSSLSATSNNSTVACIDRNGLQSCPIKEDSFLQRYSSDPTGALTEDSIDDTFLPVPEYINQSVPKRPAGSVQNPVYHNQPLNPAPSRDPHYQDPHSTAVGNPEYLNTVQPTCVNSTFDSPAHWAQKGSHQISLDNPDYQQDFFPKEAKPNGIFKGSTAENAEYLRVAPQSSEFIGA
# [8] = target: Follistatin-related protein 3 (Homo sapiens) (UniProt O95633); assay: compounds binding follistatin-related protein 3 – biochemical, small-molecule microarray, 635 nm fluorescence, primary screen (AID 1105); conditions: FSTL3 binding, higher = more signal;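 also: score merges emission near 667 nm and signal to noise per printed spot across three slides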
# Follistatin-related protein 3 (Homo sapiens), sequence (O95633 whole entry, looked up): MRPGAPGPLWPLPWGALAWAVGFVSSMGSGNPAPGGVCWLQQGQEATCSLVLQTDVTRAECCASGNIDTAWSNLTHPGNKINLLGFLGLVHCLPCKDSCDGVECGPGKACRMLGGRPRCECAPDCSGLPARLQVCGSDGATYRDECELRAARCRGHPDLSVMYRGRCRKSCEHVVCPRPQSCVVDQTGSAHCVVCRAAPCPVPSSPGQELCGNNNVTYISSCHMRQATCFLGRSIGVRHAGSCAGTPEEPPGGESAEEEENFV
# [9] = target: Dickkopf-related protein 1 (Homo sapiens) (UniProt O94907); assay: small molecules binding DKK1 protein – biochemical, small-molecule microarray, 635 nm fluorescence scan, primary screen (AID 1106); conditions: higher = more signal;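 also: score merges emission near 667 nm with signal to noise over three replicate slides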
# Dickkopf-related protein 1 (Homo sapiens), sequence (O94907 whole entry, looked up): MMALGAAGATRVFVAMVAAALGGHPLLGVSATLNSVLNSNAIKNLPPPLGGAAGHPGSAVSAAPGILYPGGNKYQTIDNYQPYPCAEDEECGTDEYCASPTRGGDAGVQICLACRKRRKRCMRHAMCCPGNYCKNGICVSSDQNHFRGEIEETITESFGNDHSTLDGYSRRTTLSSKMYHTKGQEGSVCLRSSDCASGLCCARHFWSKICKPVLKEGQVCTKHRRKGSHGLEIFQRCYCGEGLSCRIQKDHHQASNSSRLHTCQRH
# [10] = tested on: Inhibin beta A chain (activin A); assay: small molecules binding activin A – biochemical, small-molecule microarray, 635 nm fluorescence scan, primary screen (AID 1107); conditions: INHBA, higher = more signal;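 also: mouse activin A protein probed at 4.33 µg/mL on printed slides; score merges bound-protein fluorescence near 667 nm with spot signal-to-noise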
# [11] = tested on: Human papillomavirus type 1a protein E7 (residues 44-93); assay: small molecules binding HPV E7 44-93 – biochemical, small-molecule microarray, residues 44-93, 635 nm fluorescence, primary screen (AID 1108); conditions: fluorescence 635 nm, higher = more signal;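 also: E7 fragment applied at 1 µg/mL in TBST for 1 h at 4 C; score combines spot fluorescence with its signal to noise ratio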
# [12] = hepatitis C replication reporter changes, two-sided – Huh7 cells, luciferase reporter, HCV replication inhibitor project, primary screen (AID 1109); conditions: Huh7 HCV replicon luciferase reporter, 48 h; higher = more signal;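 also: huh7 hepatoma cells harbouring a luciferase neomycin HCV replicon reporter; luciferase luminescence as measure of HCV replicon replication; test concentration not given here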
# [13] = target: Left-right determination factor 2 (Homo sapiens) (UniProt O00292); assay: small molecules binding LEFTY2 protein – biochemical, small-molecule microarray, 635 nm fluorescence scan, primary screen (AID 1110); conditions: higher = more signal
# Left-right determination factor 2 (Homo sapiens), sequence (O00292 whole entry, looked up): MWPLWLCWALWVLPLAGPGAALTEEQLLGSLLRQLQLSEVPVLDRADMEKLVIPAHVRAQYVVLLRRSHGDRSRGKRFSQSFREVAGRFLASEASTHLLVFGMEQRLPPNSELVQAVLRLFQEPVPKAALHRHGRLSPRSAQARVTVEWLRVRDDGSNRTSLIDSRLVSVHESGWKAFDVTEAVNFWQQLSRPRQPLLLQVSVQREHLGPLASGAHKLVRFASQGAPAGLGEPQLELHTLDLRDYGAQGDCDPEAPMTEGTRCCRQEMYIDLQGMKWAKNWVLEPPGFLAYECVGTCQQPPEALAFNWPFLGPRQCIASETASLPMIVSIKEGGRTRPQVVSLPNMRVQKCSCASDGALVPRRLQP
# [14] = target: Calmodulin-1 (Homo sapiens) (UniProt P0DP23); assay: small molecules binding calmodulin-1 with EGTA – biochemical, small-molecule microarray, Cy5-labelled CALM1, profiling panel (AID 1111); conditions: Cy5-CALM1 binding fluorescence, higher = more signal;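 also: labelled calmodulin applied in Tris saline Tween buffer holding calcium plus EGTA and DTT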
# [15] = target: Calmodulin-1 (Homo sapiens) (UniProt P0DP23); assay: small molecules binding Ca-loaded calmodulin-1 – biochemical, small-molecule microarray, Cy5-labelled CALM1, plus calcium, artefact control for SMM control-protein annotation, profiling panel (AID 1112); conditions: Cy5-CALM1 binding fluorescence, higher = more signal;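 also: score merges spot fluorescence with signal to noise from triplicate slides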
# [16] = probe aWnt5a binding to arrayed compounds – biochemical, biotinylated probe, 635/667 nm fluorescence, primary screen (AID 1113); conditions: small-molecule microarray, higher = more signal;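 also: score merges 667 nm fluorescence intensity with signal-to-noise per printed feature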
# [17] = probe aShh binding to arrayed compounds – biochemical, biotinylated probe, 635/667 nm fluorescence, primary screen (AID 1114); conditions: small-molecule microarray, higher = more signal;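 also: probe is biotin-labelled aShh protein from a stem cell growth factor screen; measures binding of labelled protein to compounds printed on the slide; score merges feature fluorescence at 667 nm with signal-to-noise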
# [18] = probe aNog binding to arrayed compounds – biochemical, biotinylated probe, 635/667 nm fluorescence, primary screen (AID 1115); conditions: small-molecule microarray, higher = more signal;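 also: probe is biotinylated aNog protein used at 0.15 µg/mL for 1 h at 4 C; z-score combines 667 nm fluorescence of each spot with its signal to noise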
# [19] = target: Torsin-1A-interacting protein 1 (Homo sapiens) (UniProt Q5JTV8); assay: compound microarray binding of lysate hLAP1 – cell lysate, small-molecule microarray, COS7 lysate, 635/667 nm fluorescence, primary screen (AID 1116); conditions: 635 nm fluorescence, higher = more signal
# Torsin-1A-interacting protein 1 (Homo sapiens), sequence (Q5JTV8 whole entry, looked up): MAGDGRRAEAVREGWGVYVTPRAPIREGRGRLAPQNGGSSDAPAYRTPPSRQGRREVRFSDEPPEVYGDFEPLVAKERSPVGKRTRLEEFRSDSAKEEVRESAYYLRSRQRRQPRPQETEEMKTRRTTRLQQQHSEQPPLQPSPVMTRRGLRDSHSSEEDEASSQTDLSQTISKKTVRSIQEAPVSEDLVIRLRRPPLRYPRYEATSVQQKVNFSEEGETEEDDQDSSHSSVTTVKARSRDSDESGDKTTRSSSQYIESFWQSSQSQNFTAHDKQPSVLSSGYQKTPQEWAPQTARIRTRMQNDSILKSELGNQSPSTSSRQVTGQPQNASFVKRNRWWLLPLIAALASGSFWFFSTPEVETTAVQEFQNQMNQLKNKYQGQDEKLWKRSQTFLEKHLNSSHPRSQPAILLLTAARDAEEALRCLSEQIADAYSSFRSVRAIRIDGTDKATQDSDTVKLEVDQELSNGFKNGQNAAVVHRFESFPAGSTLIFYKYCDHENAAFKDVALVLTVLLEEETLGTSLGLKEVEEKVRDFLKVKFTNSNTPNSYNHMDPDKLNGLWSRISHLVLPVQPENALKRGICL
# [20] = target: Alpha-bungarotoxin (Bungarus multicinctus) (UniProt P60615); assay: compounds binding labelled alpha-BTX control protein – biochemical, small-molecule microarray, Alexa647 label, 635/667 nm fluorescence, artefact control for SMM control protein annotation, profiling panel (AID 1117); conditions: alpha-BTX-A647 binding fluorescence, higher = more signal
# Alpha-bungarotoxin (Bungarus multicinctus), sequence (P60615 whole entry, looked up): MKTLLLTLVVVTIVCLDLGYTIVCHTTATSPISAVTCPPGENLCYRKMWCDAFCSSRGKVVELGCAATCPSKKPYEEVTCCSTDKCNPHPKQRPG
SMILES,composite z-score [1],composite z-score [2],composite z-score [3],z-score [4],composite z-score [5],composite z-score [6],composite z-score [7],composite z-score [8],composite z-score [9],composite z-score [10],composite z-score [11],z-score [12],composite z-score [13],composite z-score [14],composite z-score [15],composite z-score [16],composite z-score [17],composite z-score [18],composite z-score [19],composite z-score [20]
COCCCNC(=O)[C@@]1(CCS(=O)(=O)c2ccccc2)N=C(c2ccc(OCCCO)cc2)O[C@H]1c1ccccc1,1.69,1.45,1.16,0.409 (inactive),1.12,1.29,-0.11,-0.21,0.026,0.0123,0.432,-1.2,-0.133,0.361,0.4,0.525,0.179,2.11,2.95,2.44
COc1ccc(O[C@H]2C=C[C@@H](c3ccccc3)O[C@@H]2COC(=O)CCC(C)=NOC[C@@H](C)[C@H](OCc2ccccc2)C(C)C)cc1,-0.886,-0.366,-0.529,0.292 (inactive),-0.433,-0.662,-0.706,-0.629,-0.698,0.553,-2.09,-0.667,-0.306,-1.65,-0.741,-0.0748,-0.283,-0.233,-0.956,-1.04
N#Cc1ccc(NN2C(C(O)c3cccc4ccccc34)C=CC3C(=O)N(c4ccccc4)C(=O)C32)cc1 (stereo not given),0.582,0.687,1.14,1.27 (inactive),0.899,0.676,0.316,0.898,-0.203,0.478,1.48,0.148,0.221,1.74,0.164,0.139,0.23,0.837,0.365,1.09
CCCNC(=O)OC[C@H]1O[C@H](CCON=CC[C@@H]2C=C[C@H](OC(C)=O)[C@@H](COC(C)=O)O2)C=C[C@@H]1Oc1ccc(OC)cc1,0.46,-0.0927,-0.412,0.599 (inactive),0.817,0.524,0.492,0.759,0.537,0.434,0.791,0.0229,0.667,-0.625,-0.867,-0.0718,-0.442,-0.267,0.444,0.945
CC(C)(C)OC(=O)CC[C@]1(C(=O)NCc2ccccc2)N=C(c2ccc(OCCCO)cc2)O[C@H]1c1ccccc1,1.73,-0.0749,0.574,0.351 (inactive),0.686,1.24,0.0167,-0.136,-0.402,-0.285,1.02,-2.44,-0.598,1.91,0.683,0.257,0.147,-0.198,1.6,1.53
CCN1C(=O)[C@H]2[C@H]3[C@H](O)[C@H](O)CC(=NOCc4ccccc4)[C@@H]3CC[C@H]2C1=O,0.119,0.214,-0.585,-1.02 (inactive),0.302,0.478,0.33,0.51,0.267,0.383,0.515,-0.0462,0.609,0.36,-0.467,-0.0819,-0.349,-0.551,0.138,0.29
c1ccc(C2NCCc3c2[nH]c2ccccc32)cc1 (stereo not given),-0.214,-0.227,0.412,-0.231 (inactive),0.269,-0.704,0.112,-0.142,0.0559,0.586,-0.571,-3.13,0.106,-0.387,-0.951,-0.124,-0.147,0.183,0.446,0.128
[N-]=[N+]=Nc1ccccc1C[C@@]1(C(N)=O)N=C(c2ccc(OCCCO)cc2)O[C@@H]1c1ccccc1,0.616,1.53,1.3,-1.23 (inactive),-0.0111,-0.0514,-0.874,-0.0838,-0.82,1.34,0.692,-2.38,-1.09,1.7,0.824,-0.0445,0.456,0.662,1.26,0.546
CO[C@H]1COC(=O)[C@H](C)COC(=O)CC=C[C@@H](C)[C@H](OC)COC(=O)CC=C[C@@H]1C,0.864,-0.466,-1.28,0.0172 (inactive),0.207,0.432,1.47,1.32,1.02,1.28,-0.797,-0.265,1.15,-0.556,-1.28,-0.0944,-0.0709,-0.158,-0.0635,-0.289
COCC1=C2[C@@H](CCc3ccccc3)OB(O)C[C@@H]2n2c(=O)n(-c3ccccc3)c(=O)n2C1,0.48,-0.32,-0.448,0.184 (inactive),0.511,-0.114,0.492,0.444,0.374,0.632,-0.289,0.332,0.26,-0.455,-0.438,-0.158,-0.304,-0.213,0.152,-0.148
COc1ccc(CCNC(=O)[C@@H]2c3ccccc3C(=O)N(c3ccc(C)cn3)[C@H]2c2ccc(CO)cc2)cc1,1.73,0.263,1.19,-0.403 (inactive),-1.06,-0.37,-1.68,-1.16,-2.4,-0.082,-0.618,0.267,-1.76,-0.822,-0.796,-0.242,-0.367,-0.266,3.04,-0.955
